{
  "source": "PubChem BioAssay AID624296",
  "about": "(National Center for Advancing Translational Sciences (NCATS), 2012)",
  "note": "The whole screen tested about 350,000 compounds, of which about 9,900 (2.8%) were called active. Another 15% or so got no clear call; they are omitted. The call rests on the fitted dose curve; in most records, active means well fitted activation curve with a large enough effect; inconclusive means small, poorly fitted or top-dose-only effect; inactive means no such curve, though single readings can be large or run the other way. Shown is part of a subset that was picked to be rich in actives. Where a call stands in place of a potency, no number is given. Potency means the concentration at half of the fitted maximal effect.",
  "data": [
    {"assay": "A quantitative high throughput screen for small molecules that induce DNA re-replication in MCF 10a normal breast cells; further: nearly all actives have a fitted effect of over 50% in size.", "settings": "MCF 10A DNA re-replication, Hoechst nuclear intensity, 48 h; series mostly up to 46.1 µM", "values": [
      {"compound": "COc1ccc(OCc2cn3c(C)cc(C)nc3n2)cc1", "Potency": "inactive"},
      {"compound": "O=C(NNc1ccccc1Cl)C(O)(c1cccc(C(F)(F)F)c1)c1cccc(C(F)(F)F)c1", "Potency": "16.4 µM (active)"},
      {"compound": "CCOC(=O)/C=c1\\s/c(=C\\c2ccc(C#N)cc2)c(=O)n1CC(=O)Nc1cccc(C)c1C", "Potency": "2.91 µM (active)"},
      {"compound": "COC(=O)c1ccc(C(=O)NC2CC(C)(C)Cc3c2cnn3-c2ccc(F)cc2)nc1", "note": "(stereo unspecified)", "Potency": "20.6 µM (active)"},
      {"compound": "Cc1ccc2c(CN3CCN(S(=O)(=O)c4ccccc4C(F)(F)F)CC3)cc(=O)oc2c1", "Potency": "inactive"},
      {"compound": "Cc1ccc2c(c1)C1C[N+](C)(CC(=O)c3ccccc3)CCC1N2C(=O)c1ccccc1Cl", "note": "(stereo unspecified)", "Potency": "inactive"},
      {"compound": "CC[C@]12c3[nH]c4ccc(Cl)cc4c3CCN1C(=O)[C@@H](CC(=O)NCCCOC)C[C@@H]2C(=O)N1CCN(C(=O)C2CC2)CC1", "Potency": "inactive"},
      {"compound": "COc1cccc2cc(S(=O)(=O)c3ccc(C)cc3)/c(=N/NS(=O)(=O)c3ccc(C)cc3)oc12", "Potency": "inactive"},
      {"compound": "O=c1c2ccccc2nc2n1C1(CCCCC1)Cc1ccccc1-2", "Potency": "18.4 µM (active)"},
      {"compound": "CCOc1ccccc1NC(=S)C(=C([O-])c1ccc2c(c1)OCCO2)[n+]1ccc(CC)cc1", "Potency": "2.59 µM (active)"},
      {"compound": "OCC1(CO)CC2(C1)CC(CO)(CO)C2", "Potency": "inactive"},
      {"compound": "COc1ccc(/C=C2\\N=C3CCCN3C2=O)cc1", "Potency": "inactive"},
      {"compound": "COc1ccc(CC(=O)NC(C)c2ccc(Cl)c(Cl)c2)cc1S(=O)(=O)N1CCOCC1", "note": "(stereo unspecified)", "Potency": "inactive"},
      {"compound": "COc1ccccc1CNC(=O)c1ccc(Cl)c(S(=O)(=O)N2CCCC2)c1", "Potency": "inactive"},
      {"compound": "N#Cc1c(-c2ccccc2)cc(-c2ccccc2)nc1SCC(=O)O", "Potency": "inactive"},
      {"compound": "CCOc1ccccc1NC(=O)CCc1ccc(C)o1", "Potency": "inactive"},
      {"compound": "O=C(OCCOc1ccccc1Cl)c1cc(S(=O)(=O)N2CCCCC2)ccc1N1CCOCC1", "Potency": "inactive"},
      {"compound": "CN(C)c1ccc(CSc2ccccc2)cc1", "Potency": "inactive"},
      {"compound": "C=CCN1C2CCCC1CC(NC(=S)Nc1cccc(OC)c1)C2", "note": "(stereo unspecified)", "Potency": "inactive"},
      {"compound": "CN(CC(=O)NC1CCN(Cc2ccccc2)CC1)S(=O)(=O)c1ccc(Cl)s1", "Potency": "inactive"},
      {"compound": "COc1ccc(S(=O)(=O)Nc2cccc3c2O[C@H](CN(C)S(=O)(=O)c2ccc(OC)cc2)[C@@H](C)CN([C@H](C)CO)C3=O)cc1", "Potency": "inactive"},
      {"compound": "CCOc1ccccc1C1C(C(=O)OC)=CN(C)C=C1C(=O)OC", "Potency": "14.6 µM (active)"},
      {"compound": "Cc1csc2nc(COC(=O)c3cccc(N(C)C)c3)cc(=O)n12", "Potency": "inactive"},
      {"compound": "Cc1cccc(C)c1NC(=O)C(c1ccccc1)N1CC(=O)Nc2ccccc21", "note": "(stereo unspecified)", "Potency": "inactive"},
      {"compound": "O=C(CN1C(=O)NC2(CCCCCC2)C1=O)Nc1ccc([N+](=O)[O-])cc1", "Potency": "inactive"},
      {"compound": "O=S(=O)(O)c1cc2onnc2c2ccccc12", "Potency": "inactive"},
      {"compound": "CSCCC(NC(=O)COc1ccccc1)C(=O)N(C)CC(=O)Nc1ccc(C)cc1", "note": "(stereo unspecified)", "Potency": "inactive"},
      {"compound": "CC1CCc2c(sc3nc4n(c(=O)c23)CCS4)C1", "note": "(stereo unspecified)", "Potency": "inactive"},
      {"compound": "CCn1nc(NC(=O)c2ccco2)c2cc3ccc(C)cc3nc21", "Potency": "8.91 µM (active)"},
      {"compound": "CC[C@]1(C(=O)OC)[C@H]2C(=O)N(Cc3ccccc3)C(=O)[C@H]2[C@H]2CN=C(SCc3ccc(Cl)cc3)N21", "Potency": "inactive"},
      {"compound": "CCc1ccc(C(=O)OCC(=O)Nc2cccc(S(=O)(=O)NC3=NCCCCC3)c2)cc1", "Potency": "inactive"},
      {"compound": "Cc1ccc(CN2C(=O)N/C(=C/c3cc(C)n(-c4ccccn4)c3C)C2=O)cc1", "Potency": "inactive"},
      {"compound": "CC1(C)CC(=O)C=C(c2ccc3ncccc3c2)C1", "Potency": "inactive"},
      {"compound": "CC(=O)c1ccc(Oc2cc(C)nc(-n3nc(C)cc3C)n2)cc1", "Potency": "4.11 µM (active)"},
      {"compound": "Cc1csc(NC(=O)c2ccc(C)s2)n1", "Potency": "inactive"},
      {"compound": "CCC(C)CCN1CCN=C1N(C)C", "note": "(stereo unspecified)", "Potency": "inactive"},
      {"compound": "CC(C)N(Cc1nnc(-c2ccccc2Br)o1)C(=O)c1cc(Cl)nc2ccccc12", "Potency": "inactive"},
      {"compound": "COc1cccc(NC(=O)CN(C)C(=O)CSC(=S)N2CCCC2)c1", "Potency": "inactive"},
      {"compound": "O=C(CSc1nnc(Nc2ccccc2F)s1)NC1CCCC1", "Potency": "inactive"},
      {"compound": "COc1cc(/C=C2/C(=O)NN(c3cccc(Cl)c3)C2=O)cc(Br)c1O", "Potency": "inactive"},
      {"compound": "CCOc1c(OC)cccc1C(=O)NCC1(c2ccccc2)CCCC1", "Potency": "20.6 µM (active)"},
      {"compound": "CCOc1ccc(-c2cc(C(=O)N/N=C/c3ccc(O)cc3)c3ccccc3n2)cc1", "Potency": "2.06 µM (active)"},
      {"compound": "CCOC(=O)c1sc(=NC(=O)c2ccc(Br)cc2)n(C)c1C", "Potency": "inactive"},
      {"compound": "CC(=O)c1c(N2CCOCC2)nc(=S)n(Cc2ccccc2)c1C", "Potency": "inactive"},
      {"compound": "COc1ccccc1Cc1nc(-c2ccc(C)cc2)no1", "Potency": "5.8 µM (active)"},
      {"compound": "CCOc1cc(-c2cc(-c3ccc(OC)cc3)nc(N)c2C#N)ccc1O", "Potency": "inactive"},
      {"compound": "COC(=O)C1CCN(C(=O)COC(=O)c2cc(S(=O)(=O)N3CCOCC3)ccc2C)CC1", "Potency": "inactive"},
      {"compound": "COc1ccccc1C(=O)Nc1ccc(OCC(=O)N2CCCCC2)cc1", "Potency": "inactive"},
      {"compound": "CCc1c(Nc2ccccc2C)nc(N)[nH]c1=O", "Potency": "inactive"},
      {"compound": "O=S(=O)(NCCCCCCNS(=O)(=O)c1c(F)cccc1F)c1ccc2c(c1)OCCO2", "Potency": "inactive"},
      {"compound": "CCC(=O)N1CCN(c2ccccc2NC(=O)COc2cccc(C)c2C)CC1", "Potency": "inactive"}
    ]}
  ]
}
